Screens as filed in PubChem BioAssay.
NS1 inh: inhibitors of influenza NS1 protein function; hit rate 0.4% among 270,000; Potency, µM (highest dose often 46.1 µM); AID 2326; calls by dose curve; note: actives are rising curves; nearly all actives have a fitted effect of over 50% in size
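Recovery from NS1-induced slow growth read by OD600 in budding yeast switched to galactose assay medium (pH 6.0, -URA) at 1:100 dilution. Compound 23 nl per well; the matching strain lacking NS1 serves as control.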
RE007 growth inh: less growth of the S. pombe RE007 Vpr strain | S. pombe RE007 Vpr strain, BacTiter-Glo ATP luminescence, 24 h | Potency, µM (titrated, usually from 92.2 µM), actives largely listed as inhibitors | hit rate 0.21% among 360,000; active = well fitted falling curve with a large enough effect; inconclusive = small, poorly fitted or top-dose-only effect; inactive = no such curve, though single readings can be large or run the other way; note: nearly all actives have a fitted effect of over 50% in size
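Fission yeast strain RE007, carrying one chromosomally integrated HIV-1 vpr copy, was seeded at OD 0.01 in PMG+AL medium with 23 nL pinned compound. After 24 h at 30 °C and 99% humidity, viability was read by BacTiter-Glo luminescence.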
Pf growth 48h: P. falciparum growth inhibition at 48 hours (one generation); hit rate 5.9% among 310,000; P. falciparum luciferase growth in erythrocytes, 48 h; Potency, µM (top dose mostly 28.7 µM), hits mostly inhibitors
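Compounds are pin-transferred into medium, infected erythrocytes (2% hematocrit, 0.1% parasitemia final) are added, and plates sit one parasite generation at 37 C in 5% CO2. Detection reagent is then added and luminescence measured.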
SARS PLP yeast: SARS-CoV PLP inhibition in yeast; AID 485353; S. cerevisiae expressing SARS-CoV PLpro, growth rescue; Potency, µM (titrated, usually from 32.9 µM), most hits filed as activators; hit rate 0.19% among 330,000; calls by dose curve; note: nearly all actives have a fitted effect of over 55% in size
Pf growth 96h: inhibits malaria parasite growth, 96 h. P. falciparum luciferase reporter growth, 96 h. Potency, µM (series often up to 28.7 µM), actives largely listed as inhibitors. hit rate 6.9% among 320,000. AID 504834
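Erythrocytes infected with luciferase-expressing P. falciparum were dispensed at 2% hematocrit and 0.05% parasitemia (final), then incubated with compounds 96 hours at 37 C in 5% CO2. Luminescence after detection reagent addition reported growth.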
A number is an active result; i = inactive; ? = inconclusive; nt = not tested or not shown; [ ] = dose if it differs, or a comment. Compounds with a hit are over-represented: about 9.5% of the library has one in this group of screens. Unless noted, calls come from the whole dose curve; as a rule, active = well fitted inhibition curve with a large enough effect; inconclusive = small, poorly fitted or top-dose-only effect, or another doubt; inactive = no such curve, though single readings can be large or run the other way.

SMILES	NS1 inh	RE007 growth inh	Pf growth 48h	SARS PLP yeast	Pf growth 96h
COc1cccc(/C=N/NC(=O)c2cc3c(OC)cccc3[nH]2)c1O	i	i	?	i	1.9µM
COc1ccccc1N(CC(=O)N(C)Cc1ccccc1)S(=O)(=O)c1cccs1	nt	i	?	i	?
COc1ccc(CNc2ncnc3cc(Cl)ccc23)cc1OC	i	i	i	i	i
CCOc1ncccc1C(=O)OCC(=O)c1cccc(Br)c1	nt	i	i	i	i
O=C1[C@H]2[C@@H](c3ccc(F)cc3)N3C(=O)N(c4cccc(Br)c4)C(=O)[C@@]3(Cc3ccc(Cl)cc3)[C@H]2C(=O)N1C1CCCCC1	i	i	2.9µM	i	3.3µM
CCc1ccc(OCC(=O)Nc2ccc(S(=O)(=O)Nc3ccccn3)cc2)cc1	i	i	i	i	i
O=c1[nH]nnc2cc(Cl)ccc12	nt	i	nt	nt	nt
CC(=O)c1ccc(OCC(C)C)c(CN2CCCCC2)c1	i	i	i	i	3.7µM
N#CCC(=O)Nc1ccc(C(=O)OCC(=O)NC2CCCCCC2)cc1	nt	i	?	i	?
Cc1cccc(OCCSCc2nc3ccccc3[nH]2)c1	i	i	?	i	?
O=C(CCc1c[nH]c2ccccc12)N1CCCC1	i	i	i	i	i
CCN(CC)c1ccc(-c2sc(Nc3ccccc3)n[n+]2-c2ccc(F)cc2)cc1	i	i	i	i	9.28µM
CCCCn1c(N)c(N(CC(C)C)C(=O)C2CCN(S(=O)(=O)c3ccc(C)c(C)c3)CC2)c(=O)[nH]c1=O	i	i	2.6µM	i	2.3µM
O=c1[nH]c(=S)[nH]c2sc3c(c12)CCCCCC3	i	i	i	i	?
C=CCOC(=O)C(C#N)c1nc2ccccc2nc1N1CCN(Cc2ccccc2)CC1 (configuration not stated)	i	i	?	i	i
c1ccc(Oc2c3ccccc3nc3ccccc23)cc1	i	i	7.4µM	i	?
O=C(Nc1ccc(Cl)c(S(=O)(=O)N2CCCCC2)c1)C1=COCCO1	nt	i	i	i	?
O=C(O)C(Cl)(c1ccccc1)c1ccccc1	i	nt	nt	nt	nt
Cc1cc(N2CCOCC2)n2nc(C)c(-c3ccccc3)c2n1	i	i	i	i	nt
Cc1c(N(C)C)nc2ccccc2c1N	i	i	i	i	i
O=C(CCl)N(C1CCCC1)C1CCS(=O)(=O)C1 (configuration not stated)	i	i	?	i	?
O=C(CN1CCN(c2ccccn2)CC1)N1c2ccccc2CCc2ccccc21	i	i	15µM	i	?
CC(C)CCC(=O)OC1CCC2C3CCC4=CC(=O)CC[C@]4(C)C3CC[C@]12C (some centres not stated)	nt	nt	13µM	nt	12µM
Cc1oncc1C(=O)N1CCCC(CO)(Cc2ccc(F)cc2F)C1 (configuration not stated)	i	i	i	i	i
O=C(CCN1C(=O)/C(=C\C=C\c2ccccc2)SC1=S)Nc1ccccc1C(=O)O	i	i	i	i	9.3µM
SMILES	NS1 inh	RE007 growth inh	Pf growth 48h	SARS PLP yeast	Pf growth 96h
O=C1[C@H]2[C@@H](c3ccc(Cl)cc3)N3C(=O)N(c4cccc(Br)c4)C(=O)[C@@]3(Cc3ccc(Cl)cc3)[C@H]2C(=O)N1C1CCCCC1	?	i	?	i	12µM
CCOC(=O)c1cc2c(=O)n3ccccc3nc2n(CCOC)c1=NC(=O)c1ccncc1	i	i	i	i	?
CCOC(=O)N1CCN(CC(O)COC2CC(C)CCC2C(C)C)CC1 (configuration not stated)	i	i	?	i	nt
O=C(Nc1ccc(N2CCN(C(=O)c3ccccc3)CC2)c(Cl)c1)c1ccc(Br)o1	i	i	10.4µM	i	i
CC(C)[C@@H]1Cc2[nH]n(C)c(=O)c2[C@H](c2ccc(F)cc2)O1	nt	i	nt	nt	nt
CCCCn1c(N)c(N(CCOC)C(=O)C2CCN(S(=O)(=O)c3ccc(C)cc3)CC2)c(=O)[nH]c1=O	nt	i	i	i	i
COc1ccc(-n2cc(-c3ccccc3)c3c(=O)[nH]cnc32)cc1	i	i	i	i	10µM
CC(=O)O[C@H]1CC[C@H]2[C@@H]3CCC4=C[C@@H](C5SCCS5)[C@H](OC(C)=O)C[C@]4(C)[C@H]3CC[C@@]12C	i	nt	nt	nt	nt
O=C(CN1CCCC1)N1c2ccccc2Sc2ccc(C(F)(F)F)cc21	i	i	?	i	i
CCOc1ccc2[nH]c(C(=O)N/N=C/c3cc(OC)c(OC)c(OC)c3)cc2c1	i	i	nt	i	12µM
O=C(CN1C(=O)CCS(=O)(=O)c2ccccc21)NCc1ccccc1	i	i	i	i	2.62µM
Cc1cccc(CC(=O)NCCS(=O)(=O)N2CCN(c3cccc(Cl)c3)CC2)c1	nt	i	?	i	i
O=C(Cn1ncc2c3ccccc3n(Cc3ccc(Cl)cc3)c2c1=O)NCCCN1CCCC1=O	i	i	i	i	13µM
COc1cccc(OCCn2cc(C(=O)c3ccco3)c3ccccc32)c1	i	i	1.9µM	i	i
Cn1c(=O)c2c(nc(C(=N)SCC(=O)O)n2C)n(C)c1=O	7.94µM	nt	nt	nt	nt
Cc1cc(Nc2ccc(C(=O)O)cc2)nc(N)n1	i	i	i	?	i
O=C(N/N=C/c1cc([N+](=O)[O-])ccc1N1CCNCC1)c1ccc([N+](=O)[O-])cc1	i	i	?	i	4.1µM
NC(=O)CC1C(=O)N(c2ccccc2)C(=S)N1NC(=O)c1ccccc1 (configuration not stated)	i	i	i	i	i
CC1CCC(C(C)C)C(OCC(O)CNC(C)(C)C)C1 (configuration not stated)	nt	i	?	i	5.2µM
Oc1cc2c(cc1O)[C@H]1c3ccc(O)c(O)c3OC[C@@]1(O)C2	nt	i	3.7µM	i	6.6µM
Cc1ccc(/C=C/C(=O)C2C(=O)c3ccccc3C2=O)cc1	i	i	1.65µM	i	?
CCC(C)(CC(=O)Nc1nccs1)c1ccccc1 (configuration not stated)	i	i	nt	i	i
